Reference: ChEMBL document CHEMBL1961873, “Compounds: GSK PKIS; Assays: Nanosyn kinase panel” (2012)

How the values were obtained:
[1] = molecular target: RAC-alpha serine/threonine-protein kinase (Homo sapiens) (UniProt P31749); settings: at 0.1 µM
[2] = molecular target: RAC-alpha serine/threonine-protein kinase (Homo sapiens) (UniProt P31749); settings: at 1 µM
[3] = molecular target: RAC-beta serine/threonine-protein kinase (Homo sapiens) (UniProt P31751); settings: at 0.1 µM
[4] = molecular target: RAC-beta serine/threonine-protein kinase (Homo sapiens) (UniProt P31751); settings: at 1 µM
[5] = molecular target: RAC-gamma serine/threonine-protein kinase (Homo sapiens) (UniProt Q9Y243); settings: at 0.1 µM
Chain of RAC-gamma serine/threonine-protein kinase (Homo sapiens) (Q9Y243 whole entry): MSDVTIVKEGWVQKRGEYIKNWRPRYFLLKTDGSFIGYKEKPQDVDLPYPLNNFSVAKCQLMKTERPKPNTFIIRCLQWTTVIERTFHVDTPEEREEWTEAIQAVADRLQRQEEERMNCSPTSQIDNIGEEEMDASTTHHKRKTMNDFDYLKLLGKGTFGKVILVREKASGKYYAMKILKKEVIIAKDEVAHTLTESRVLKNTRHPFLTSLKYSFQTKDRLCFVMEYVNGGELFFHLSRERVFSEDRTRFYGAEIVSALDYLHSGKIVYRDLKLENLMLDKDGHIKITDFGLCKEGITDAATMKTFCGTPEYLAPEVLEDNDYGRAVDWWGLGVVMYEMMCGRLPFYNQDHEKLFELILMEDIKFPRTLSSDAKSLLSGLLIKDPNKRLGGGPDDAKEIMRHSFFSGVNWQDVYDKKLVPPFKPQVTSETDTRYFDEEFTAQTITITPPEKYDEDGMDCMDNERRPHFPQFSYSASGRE

[6] = molecular target: RAC-gamma serine/threonine-protein kinase (Homo sapiens) (UniProt Q9Y243); settings: at 1 µM
[7] = molecular target: G protein-coupled receptor kinase 6 (Homo sapiens) (UniProt P43250); settings: at 0.1 µM
[8] = molecular target: G protein-coupled receptor kinase 6 (Homo sapiens) (UniProt P43250); settings: at 1 µM
[9] = molecular target: T1, Rhodopsin kinase GRK7 (Homo sapiens) (UniProt Q8WTQ7); settings: at 0.1 µM
T1 sequence (whole entry): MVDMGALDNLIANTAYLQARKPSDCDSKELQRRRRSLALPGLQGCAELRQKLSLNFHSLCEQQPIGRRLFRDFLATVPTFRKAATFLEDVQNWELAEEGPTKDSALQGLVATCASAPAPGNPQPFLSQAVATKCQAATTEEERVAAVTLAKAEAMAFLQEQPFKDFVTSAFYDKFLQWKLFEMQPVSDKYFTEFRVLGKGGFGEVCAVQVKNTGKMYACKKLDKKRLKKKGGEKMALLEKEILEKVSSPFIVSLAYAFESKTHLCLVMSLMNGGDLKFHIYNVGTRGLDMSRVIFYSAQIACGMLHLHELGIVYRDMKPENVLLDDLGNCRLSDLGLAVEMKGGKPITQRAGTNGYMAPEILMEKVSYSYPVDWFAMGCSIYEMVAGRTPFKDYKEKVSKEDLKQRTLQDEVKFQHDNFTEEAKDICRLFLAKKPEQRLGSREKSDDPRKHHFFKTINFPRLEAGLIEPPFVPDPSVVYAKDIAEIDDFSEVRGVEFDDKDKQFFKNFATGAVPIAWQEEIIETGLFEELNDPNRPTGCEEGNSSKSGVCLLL

[10] = molecular target: T1, Rhodopsin kinase GRK7 (Homo sapiens); settings: at 1 µM
[11] = molecular target: Serine/threonine-protein kinase MRCK alpha (Homo sapiens) (UniProt Q5VT25); settings: at 0.1 µM
Chain of Serine/threonine-protein kinase MRCK alpha (Homo sapiens) (Q5VT25 whole entry): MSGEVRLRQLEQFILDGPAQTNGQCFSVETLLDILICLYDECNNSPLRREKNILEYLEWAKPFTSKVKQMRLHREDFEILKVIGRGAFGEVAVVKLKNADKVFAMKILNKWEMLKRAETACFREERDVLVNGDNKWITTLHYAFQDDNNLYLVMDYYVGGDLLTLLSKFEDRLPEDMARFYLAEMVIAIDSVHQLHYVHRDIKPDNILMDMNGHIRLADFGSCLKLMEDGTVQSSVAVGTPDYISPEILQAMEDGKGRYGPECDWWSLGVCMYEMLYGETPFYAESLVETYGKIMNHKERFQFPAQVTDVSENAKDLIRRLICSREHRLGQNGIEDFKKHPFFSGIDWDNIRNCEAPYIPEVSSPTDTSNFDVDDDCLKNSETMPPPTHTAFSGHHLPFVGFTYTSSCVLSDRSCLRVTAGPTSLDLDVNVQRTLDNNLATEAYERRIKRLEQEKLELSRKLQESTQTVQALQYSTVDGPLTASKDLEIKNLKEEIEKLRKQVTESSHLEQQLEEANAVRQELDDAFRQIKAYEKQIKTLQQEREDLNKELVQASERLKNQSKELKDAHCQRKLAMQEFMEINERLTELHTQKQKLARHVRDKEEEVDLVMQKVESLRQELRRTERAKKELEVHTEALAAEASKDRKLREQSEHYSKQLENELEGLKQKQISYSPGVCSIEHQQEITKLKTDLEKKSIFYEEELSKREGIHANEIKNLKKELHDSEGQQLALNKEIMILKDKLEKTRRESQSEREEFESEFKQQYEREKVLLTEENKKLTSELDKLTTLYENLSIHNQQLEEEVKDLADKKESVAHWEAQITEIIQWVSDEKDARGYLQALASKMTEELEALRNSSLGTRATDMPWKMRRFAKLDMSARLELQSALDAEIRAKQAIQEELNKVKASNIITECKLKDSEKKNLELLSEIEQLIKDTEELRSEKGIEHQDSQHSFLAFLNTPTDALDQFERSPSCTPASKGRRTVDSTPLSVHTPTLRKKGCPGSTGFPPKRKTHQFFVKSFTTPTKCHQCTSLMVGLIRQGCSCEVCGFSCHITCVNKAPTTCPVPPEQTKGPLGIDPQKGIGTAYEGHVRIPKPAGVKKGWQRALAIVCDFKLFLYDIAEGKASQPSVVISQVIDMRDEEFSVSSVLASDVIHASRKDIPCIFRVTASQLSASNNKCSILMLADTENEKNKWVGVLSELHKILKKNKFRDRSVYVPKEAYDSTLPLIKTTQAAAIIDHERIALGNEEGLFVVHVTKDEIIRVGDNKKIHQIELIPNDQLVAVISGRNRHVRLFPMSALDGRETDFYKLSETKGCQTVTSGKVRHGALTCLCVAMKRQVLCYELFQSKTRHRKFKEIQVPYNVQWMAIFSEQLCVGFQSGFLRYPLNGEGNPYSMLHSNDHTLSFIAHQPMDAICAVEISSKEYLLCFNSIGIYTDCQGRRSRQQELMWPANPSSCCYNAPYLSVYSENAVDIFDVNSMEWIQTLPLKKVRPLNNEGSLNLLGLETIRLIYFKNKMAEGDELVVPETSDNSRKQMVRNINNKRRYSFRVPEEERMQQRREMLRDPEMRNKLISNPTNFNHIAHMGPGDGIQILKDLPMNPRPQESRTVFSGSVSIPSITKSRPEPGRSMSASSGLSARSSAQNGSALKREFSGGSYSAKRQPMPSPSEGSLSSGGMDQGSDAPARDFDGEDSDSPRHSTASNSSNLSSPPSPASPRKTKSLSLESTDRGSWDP

[12] = molecular target: Serine/threonine-protein kinase MRCK alpha (Homo sapiens) (UniProt Q5VT25); settings: at 1 µM
[13] = molecular target: Serine/threonine-protein kinase MRCK beta (Homo sapiens) (UniProt Q9Y5S2); settings: at 0.1 µM
Chain of Serine/threonine-protein kinase MRCK beta (Homo sapiens) (Q9Y5S2 whole entry): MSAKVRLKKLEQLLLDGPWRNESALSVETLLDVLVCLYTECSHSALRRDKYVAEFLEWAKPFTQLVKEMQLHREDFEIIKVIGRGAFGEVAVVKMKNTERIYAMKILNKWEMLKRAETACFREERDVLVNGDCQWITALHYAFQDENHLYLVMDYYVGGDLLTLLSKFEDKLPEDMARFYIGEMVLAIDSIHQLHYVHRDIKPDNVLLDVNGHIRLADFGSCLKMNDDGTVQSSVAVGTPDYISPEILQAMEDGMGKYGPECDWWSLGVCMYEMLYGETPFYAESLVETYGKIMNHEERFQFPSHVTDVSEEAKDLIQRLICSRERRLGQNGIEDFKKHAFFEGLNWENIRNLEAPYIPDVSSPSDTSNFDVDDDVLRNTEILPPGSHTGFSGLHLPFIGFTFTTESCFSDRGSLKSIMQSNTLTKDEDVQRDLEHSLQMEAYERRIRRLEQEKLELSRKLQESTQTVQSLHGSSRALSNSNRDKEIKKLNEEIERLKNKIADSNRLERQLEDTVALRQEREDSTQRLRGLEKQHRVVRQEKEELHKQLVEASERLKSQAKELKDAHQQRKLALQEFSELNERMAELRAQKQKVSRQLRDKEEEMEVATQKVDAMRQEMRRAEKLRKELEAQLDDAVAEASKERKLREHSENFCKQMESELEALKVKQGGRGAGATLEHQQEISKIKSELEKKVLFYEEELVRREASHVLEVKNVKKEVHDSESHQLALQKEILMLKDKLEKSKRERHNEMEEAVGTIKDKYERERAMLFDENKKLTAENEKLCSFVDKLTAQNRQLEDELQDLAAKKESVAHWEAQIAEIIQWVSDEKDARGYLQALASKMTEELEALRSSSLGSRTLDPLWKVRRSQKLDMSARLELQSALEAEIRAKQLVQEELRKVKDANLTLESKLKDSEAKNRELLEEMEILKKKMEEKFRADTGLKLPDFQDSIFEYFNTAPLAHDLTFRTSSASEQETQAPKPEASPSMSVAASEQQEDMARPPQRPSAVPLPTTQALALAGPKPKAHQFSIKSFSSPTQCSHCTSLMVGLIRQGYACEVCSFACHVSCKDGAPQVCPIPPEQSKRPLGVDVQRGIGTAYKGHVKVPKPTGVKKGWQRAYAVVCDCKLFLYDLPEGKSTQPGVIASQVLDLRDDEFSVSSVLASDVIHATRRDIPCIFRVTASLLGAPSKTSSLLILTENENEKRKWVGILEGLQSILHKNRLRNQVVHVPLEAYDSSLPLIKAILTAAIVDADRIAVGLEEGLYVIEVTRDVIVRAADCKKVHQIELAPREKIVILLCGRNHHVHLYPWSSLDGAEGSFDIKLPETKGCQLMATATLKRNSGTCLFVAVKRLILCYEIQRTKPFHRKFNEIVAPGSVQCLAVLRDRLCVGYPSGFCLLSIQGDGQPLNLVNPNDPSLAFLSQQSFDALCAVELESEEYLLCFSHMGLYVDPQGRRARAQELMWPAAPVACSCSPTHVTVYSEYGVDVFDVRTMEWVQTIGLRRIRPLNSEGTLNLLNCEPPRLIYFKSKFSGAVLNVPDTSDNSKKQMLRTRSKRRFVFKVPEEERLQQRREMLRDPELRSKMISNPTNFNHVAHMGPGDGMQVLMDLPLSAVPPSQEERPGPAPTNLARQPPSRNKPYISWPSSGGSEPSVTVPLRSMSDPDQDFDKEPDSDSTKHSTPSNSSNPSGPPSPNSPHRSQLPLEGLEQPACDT

[14] = molecular target: Serine/threonine-protein kinase MRCK beta (Homo sapiens) (UniProt Q9Y5S2); settings: at 1 µM
[15] = molecular target: Ribosomal protein S6 kinase alpha-5 (Homo sapiens) (UniProt O75582); settings: at 0.1 µM
Chain of Ribosomal protein S6 kinase alpha-5 (Homo sapiens) (O75582 whole entry, looked up): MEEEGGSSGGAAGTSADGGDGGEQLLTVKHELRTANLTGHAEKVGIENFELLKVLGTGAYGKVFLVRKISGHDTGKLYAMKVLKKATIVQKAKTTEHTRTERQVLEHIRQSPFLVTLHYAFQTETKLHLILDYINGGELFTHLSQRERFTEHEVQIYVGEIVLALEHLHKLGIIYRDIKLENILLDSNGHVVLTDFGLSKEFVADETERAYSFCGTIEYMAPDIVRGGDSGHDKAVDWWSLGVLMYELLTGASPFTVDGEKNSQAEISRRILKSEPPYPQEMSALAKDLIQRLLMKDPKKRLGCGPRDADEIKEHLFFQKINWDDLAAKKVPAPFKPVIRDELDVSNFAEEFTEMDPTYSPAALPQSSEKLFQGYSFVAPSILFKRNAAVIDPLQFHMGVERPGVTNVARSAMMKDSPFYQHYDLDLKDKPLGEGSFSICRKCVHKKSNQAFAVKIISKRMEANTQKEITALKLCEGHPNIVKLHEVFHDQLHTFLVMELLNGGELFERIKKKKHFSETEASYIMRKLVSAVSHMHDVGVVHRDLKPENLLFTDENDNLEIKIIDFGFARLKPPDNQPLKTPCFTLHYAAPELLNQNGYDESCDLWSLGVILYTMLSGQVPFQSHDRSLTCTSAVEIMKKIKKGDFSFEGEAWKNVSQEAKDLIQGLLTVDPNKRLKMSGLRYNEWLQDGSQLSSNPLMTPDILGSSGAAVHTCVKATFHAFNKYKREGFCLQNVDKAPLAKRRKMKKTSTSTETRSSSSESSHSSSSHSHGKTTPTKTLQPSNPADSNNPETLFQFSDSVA

[16] = molecular target: Ribosomal protein S6 kinase alpha-5 (Homo sapiens) (UniProt O75582); settings: at 1 µM
[17] = molecular target: Ribosomal protein S6 kinase alpha-4 (Homo sapiens) (UniProt O75676); settings: at 0.1 µM
[18] = molecular target: Ribosomal protein S6 kinase alpha-4 (Homo sapiens) (UniProt O75676); settings: at 1 µM
[19] = molecular target: Ribosomal protein S6 kinase beta-1 (Homo sapiens) (UniProt P23443); settings: at 0.1 µM
[20] = molecular target: Ribosomal protein S6 kinase beta-1 (Homo sapiens) (UniProt P23443); settings: at 1 µM

| SMILES | inhibition [1] [%] | inhibition [2] [%] | inhibition [3] [%] | inhibition [4] [%] | inhibition [5] [%] | inhibition [6] [%] | inhibition [7] [%] | inhibition [8] [%] | inhibition [9] [%] | inhibition [10] [%] | inhibition [11] [%] | inhibition [12] [%] | inhibition [13] [%] | inhibition [14] [%] | inhibition [15] [%] | inhibition [16] [%] | inhibition [17] [%] | inhibition [18] [%] | inhibition [19] [%] | inhibition [20] [%] |
| --- | --- | --- | --- | --- | --- | --- | --- | --- | --- | --- | --- | --- | --- | --- | --- | --- | --- | --- | --- | --- |
| Cc1ccc(C(=O)NC(C)C)cc1-c1ccc(C(=O)NCC2CC2)cc1 | -2.54 | -2.49 | -4.74 | -3 | -3.94 | -1.32 | -3.15 | -2.12 | -1.17 | -7.32 | 0.02 | -2.08 | 0.15 | 0.39 | -3.69 | -3.9 | -1.65 | -2.17 | -2.1 | -2.29 |
| CS(=O)(=O)CCNCc1cc(-c2cc3c(Nc4ccc(OCc5cccc(F)c5)c(Cl)c4)ncnc3s2)cs1 | 0.79 | 0.35 | 0.7 | 1.93 | 1.15 | 3.27 | 6.28 | 6.32 | 8.59 | 4.24 | 2.36 | 5.45 | -0.63 | 2.8 | 2.17 | 1.79 | 3.41 | 4.94 | 2.17 | 4.75 |
| CNC(=O)c1cncc(/C=C/c2c(C)cccc2C)c1 | -2.43 | -2.92 | -3.43 | -4.29 | -2.01 | -2.42 | 4.6 | -0.29 | 1.47 | -7.66 | 1.09 | 4.17 | -0.27 | -0.99 | -1.22 | -0.95 | 1.35 | 1.5 | 2.04 | 0.86 |
| CCS(=O)(=O)c1ccc(OC)c(Nc2ncc(-c3ccccc3Cl)o2)c1 | 0.85 | 0.46 | 0.22 | 0.16 | 0.76 | 0.93 | 2.4 | -0.11 | -1.21 | -6.79 | -0.23 | 1.6 | -0.41 | 0.3 | 0.87 | 3.53 | 0.38 | 1.77 | 0.04 | 2.73 |
| O=C1Nc2ccc(I)cc2C1=Cc1cc(Br)c(O)c(Br)c1 | 1.14 | 0.96 | 1.72 | 1.1 | 1.78 | 0.85 | 4.84 | 17.8 | 12.1 | 15.5 | 6.44 | 3.97 | -0.53 | 1.27 | 1.69 | 1.77 | 2.87 | 4.68 | 2.06 | 4.52 |
| NC(=O)Cc1ccccc1Oc1nccc(-c2c(-c3ccc(F)cc3)ncn2C2CCNCC2)n1 | 0.16 | 0.12 | 1.23 | 0.29 | 0.15 | 1.21 | -1.33 | -0.72 | 1 | 1.09 | 0.16 | -0.52 | -0.05 | 1.05 | 2.22 | 1.53 | -1.39 | 1.64 | 0.73 | 1.27 |
| CCC(=O)Nc1ccc(C)c(-c2ccc(C(=O)NCC3CC3)cc2)c1 | 0.29 | 0.52 | 2.4 | 1.7 | 0.86 | 2.4 | 4.21 | 3.82 | 8.7 | 1.14 | 0 | 1.8 | -0.7 | 0.23 | 0.17 | -0.98 | 1.96 | 2.63 | 0.91 | 1.77 |
| Cc1ccc(C(=O)NC2CCC2)cc1-c1ccc(C(=O)NCC2CC2)cc1 | 0.45 | -0.14 | 1.03 | 1.6 | 2.92 | 2.79 | 1.01 | 1.27 | 2.9 | 3.16 | 0.19 | 0.56 | 0.73 | 0.97 | 2.7 | 2.99 | 1.75 | 3.11 | 1.12 | 0.01 |
| COc1cc(Nc2ncc3c(C)nc(-c4cccc(Oc5ccccc5)c4)n3n2)cc(OC)c1OC | 0.97 | 1.22 | 0.47 | 1.85 | 1.02 | 1.43 | 1.19 | -5.44 | -0.36 | -5.43 | 0.02 | -0.11 | 0.97 | 1.86 | 8.17 | 7.74 | 0.96 | 2.98 | 1.98 | 3.01 |
| c1ccc(Oc2ccc(Nc3ncc(-c4ccccc4)o3)cc2)cc1 | 0.05 | 0.39 | 0.18 | 0.15 | -0.09 | 1.21 | 2.54 | 0.81 | 2.37 | 2 | -0.31 | 1.06 | 0.44 | 3.62 | 0.98 | 3.6 | 1.31 | 3.78 | 0.11 | -0.31 |
| Fc1ccc(-c2ncn(C3CCNCC3)c2-c2ccnc(Oc3ccc(Oc4ccccc4)cc3)n2)cc1 | 1.23 | 1.87 | 1.23 | 1.51 | 2.28 | 4.62 | 3.64 | 6.73 | 10.9 | 3.4 | 5.81 | 7.37 | -0.26 | 1.5 | 10.2 | 11.9 | 2.53 | 5.09 | 2.41 | 4.57 |
| CCc1ccc(Oc2nccc(-c3c(-c4ccc(F)cc4)ncn3C3CCNCC3)n2)cc1 | 2.02 | 3.72 | 2.05 | 3.62 | 2.08 | 11.5 | 3.46 | 4.51 | 6.57 | 7.25 | 10 | 12 | 0.41 | 4.65 | 2.63 | 4.23 | 3.19 | 5.69 | 1.57 | 5.93 |
